According to PubChem BioAssay:
Calls of active or inactive are those of the source.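 The calls were made as follows, unless noted: active = inhibition of the reporter signal at or above 50%; inactive = inhibition below 50%.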

Assays:
[1] = inhibitors of TNFa-induced NFkB p65 translocation, primary screen, imaging, HUVEC, MLSMR starter and 10KST1 sets (AID 438;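 active = inhibition above 20% together with a positive visual image hit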;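 also: compound added about 3h40 before a 20 min TNFalpha stimulation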;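 as to inhibition: signal is the nuclear over cytoplasmic p65 intensity ratio per well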); conditions: HUVEC TNFa-induced p65 nuclear translocation; cell count: measured here: nuclei count (cytotoxicity indicator), at 2.08 µM; inhibition: at 2 µM, stronger effect = higher value, 0% TNFa-plus-vehicle, 100% no-TNFa wells
[2] = inhibitors of mutant huntingtin aggregation, primary screen, imaging, exon1htt(103Q)mCFP cells, high-content imaging (AID 483;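 active = visual image review flags a hit and inhibition of aggregation exceeds 20%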;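 also: compound exposure lasted 3 days before fixation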;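 as to nuclei count: percent of the per-plate median nuclei count of sample wells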); conditions: exon1htt(103Q)mCFP cell line, aggregate imaging, at 2 µM; inhibition of aggregation: stronger effect = higher value; nuclei count: measured here: cell count, toxicity
[3] = inhibitors of E-selectin induction by TNFa, primary screen, imaging, HUVEC, immunofluorescence, MLSMR starter and 10KST1 sets (AID 487;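 active = visually confirmed hit in the image check and inhibition above 20%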;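 as to inhibition: signal is fraction of cell area covered by stained E-selectin grains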;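 as to nuclei count: 100% = median nuclei count of all wells on the same plate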); conditions: HUVEC TNFalpha-induced E-selectin immunofluorescence imaging, at 2 µM; inhibition: stronger effect = higher value; nuclei count: measured here: cell number, toxicity
[4] = target: Voltage-gated potassium channel subunit beta-2 (Rattus norvegicus) (UniProt P62483); experiment: KvBeta enzyme negative modulators, primary screen, biochemical, NADPH fluorescence (AID 622;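 active = fluorescence slope higher than the sample average by over 3 SD, cut at about -0.22 in these data, passing the limit was not always enough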;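 also: slope of raw intensity against log time taken from 70 to 1610 s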); conditions: recombinant KvBeta, 4-cyanobenzaldehyde reduction, at 10 µM, stronger effect = higher value
Voltage-gated potassium channel subunit beta-2 (Rattus norvegicus), sequence (P62483 whole entry, looked up): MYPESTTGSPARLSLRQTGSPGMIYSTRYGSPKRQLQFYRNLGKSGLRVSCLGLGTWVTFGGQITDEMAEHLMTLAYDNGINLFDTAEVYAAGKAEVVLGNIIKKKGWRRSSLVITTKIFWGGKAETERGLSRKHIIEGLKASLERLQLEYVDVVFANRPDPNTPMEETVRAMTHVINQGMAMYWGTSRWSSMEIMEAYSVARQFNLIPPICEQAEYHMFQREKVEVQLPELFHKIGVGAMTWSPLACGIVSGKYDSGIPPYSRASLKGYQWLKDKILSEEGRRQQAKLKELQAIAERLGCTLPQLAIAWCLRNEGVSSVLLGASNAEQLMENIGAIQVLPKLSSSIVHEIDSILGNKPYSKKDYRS

[5] = target: Voltage-gated potassium channel subunit beta-2 (Rattus norvegicus) (UniProt P62483); experiment: KvBeta positive modulators, primary screen, biochemical, NADPH fluorescence (AID 623;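 active = NADPH fluorescence slope more negative than the mean of all samples by about 3 SD, 99.7% confidence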;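 also: fluorescence intensity change per second fitted from 20 to 320 s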); conditions: Recombinant KvBeta, NADPH fluorescence decrease slope, 10 min; at 10 µM; stronger effect = lower value
[6] = target: Alpha-2C adrenergic receptor (Homo sapiens) (UniProt P18825); experiment: modulators of alpha2C/GIRK thallium flux, primary screen, cell-based, HEK293 alpha2C/GIRK1/2 (AID 624;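 active = fluorescence slope after compound addition differing from the mean of all screened samples at 99.7% confidence, in either direction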;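 also: slope of fluorescence ratio to pre-addition baseline per second over 15 to 24 s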); conditions: thallium flux BTC fluorescence, at 10 µM, actives lie on both sides
Alpha-2C adrenergic receptor (Homo sapiens), sequence (P18825 whole entry, looked up): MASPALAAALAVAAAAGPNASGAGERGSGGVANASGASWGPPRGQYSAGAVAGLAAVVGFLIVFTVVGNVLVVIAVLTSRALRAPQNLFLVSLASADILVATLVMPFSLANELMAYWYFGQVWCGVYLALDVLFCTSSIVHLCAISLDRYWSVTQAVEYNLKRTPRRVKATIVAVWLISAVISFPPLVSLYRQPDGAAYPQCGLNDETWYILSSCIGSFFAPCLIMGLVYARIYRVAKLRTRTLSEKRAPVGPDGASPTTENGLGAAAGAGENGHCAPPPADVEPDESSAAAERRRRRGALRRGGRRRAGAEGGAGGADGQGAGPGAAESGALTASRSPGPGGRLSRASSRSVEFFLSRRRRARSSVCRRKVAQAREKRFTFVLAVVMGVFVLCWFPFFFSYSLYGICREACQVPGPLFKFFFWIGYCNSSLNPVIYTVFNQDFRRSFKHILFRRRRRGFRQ

[7] = inhibitors of Sendai virus-induced IRF3 signaling, primary screen, TLR/RLR signaling modifier project, cell-based, Sendai virus stimulus, luciferase, 10K MLSCN set (AID 602276;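 active = inhibition at or above 50% at 10 µM; inactive = inhibition below 50%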;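 also: firefly luciferase from ISG56 promoter only with Renilla not read in this screen; 0% = Sendai virus plus DMSO and 100% = medium plus DMSO without virus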); conditions: HEK293 RL24 IRF3 luciferase reporter, at 10 µM, stronger effect = higher value
[8] = inhibitors of poly I:C-induced TLR3 signaling, primary screen, cell-based, poly I:C stimulus, luciferase, 10K MLSCN set (AID 602277); conditions: HEK293-TLR3 RL24 IRF3 luciferase reporter, at 10 µM, stronger effect = higher value

What does the source list for O=C(NCCSc1c[nH]c2ccccc12)c1ccco1?
cell count [1]: 686; inhibition [1]: -2.4% (inactive); inhibition of aggregation [2]: -13.1% (inactive); nuclei count [2]: 108%; inhibition [3]: -15.8% (inactive); nuclei count [3]: 116%; fluorescence slope [4]: -0.562 (inactive); NADPH fluorescence slope [5]: -4e-05 (inactive); slope [6]: 0.00591 (inactive); inhibition [7]: 10.1% (inactive); inhibition [8]: 32.9% (inactive)

With COc1ccc(C(=O)NC(=O)CSc2nnc(-c3ccco3)n2-c2ccccc2)cc1 as the compound, how does the cell count [1] read?
The cell count was 447.

And the inhibition [1]?
Its inhibition is 14.6% (inactive).

And the inhibition of aggregation [2]?
Its inhibition of aggregation is -9.6% (inactive).

And the nuclei count [2]?
The nuclei count was 104%.

And the inhibition [3]?
The inhibition was -9.4% (inactive).

What about the nuclei count [3] of the same compound?
The nuclei count was 107%.

What about the fluorescence slope [4] of the same compound?
Its fluorescence slope is -0.324 (inactive).

What about the NADPH fluorescence slope [5] of the same compound?
The NADPH fluorescence slope was -7e-05 (inactive).

And the slope [6]?
The slope was 0.0052 (inactive).

What about the inhibition [7] of the same compound?
The inhibition was 5.3% (inactive).

And the inhibition [8]?
The inhibition was 10.1% (inactive).

For Cc1ccc2c(c1)-c1c(cnn1CC(=O)NC(C)CCc1ccco1)CO2 (centres undefined), which cell count [1] is on record?
The cell count was 799.

What about the inhibition [1] of the same compound?
The inhibition was 4.6% (inactive).

What about the inhibition of aggregation [2] of the same compound?
The inhibition of aggregation was -8% (inactive).

And the nuclei count [2]?
Its nuclei count is 119%.

And the inhibition [3]?
The inhibition was -62.3% (inactive).

And the nuclei count [3]?
The nuclei count was 125%.

What about the fluorescence slope [4] of the same compound?
Its fluorescence slope is -0.577 (inactive).

And the NADPH fluorescence slope [5]?
Its NADPH fluorescence slope is -2e-05 (inactive).

What about the slope [6] of the same compound?
The slope was 0.00658 (inactive).

And the inhibition [7]?
Its inhibition is 11.5% (inactive).

And the inhibition [8]?
The inhibition was 29.3% (inactive).

With CCOc1ccccc1NC(=O)C1CCCN(S(=O)(=O)c2cccc3cccnc23)C1 (centres undefined) as the compound, how does the cell count [1] read?
The cell count was 717.

And the inhibition [1]?
The inhibition was 0% (inactive).

What about the inhibition of aggregation [2] of the same compound?
Its inhibition of aggregation is 14.7% (inactive).

And the nuclei count [2]?
Its nuclei count is 124%.

And the inhibition [3]?
Its inhibition is -55.7% (inactive).

What about the nuclei count [3] of the same compound?
Its nuclei count is 101%.

And the fluorescence slope [4]?
Its fluorescence slope is -0.55 (inactive).

And the NADPH fluorescence slope [5]?
The NADPH fluorescence slope was -3.3e-05 (inactive).

What about the slope [6] of the same compound?
The slope was 0.00547 (inactive).

And the inhibition [7]?
The inhibition was 19.8% (inactive).

What about the inhibition [8] of the same compound?
The inhibition was 43.4% (inactive).

Which results are given for O=S(=O)(Nc1cccnc1)c1ccc2c(c1)OCCO2?
cell count [1]: 337; inhibition [1]: 10.2% (inactive); inhibition of aggregation [2]: 5.2% (inactive); nuclei count [2]: 88.2%; inhibition [3]: 16.8% (inactive); nuclei count [3]: 92%; fluorescence slope [4]: -0.393 (inactive); NADPH fluorescence slope [5]: -4.2e-05 (inactive); slope [6]: 0.00465 (inactive); inhibition [7]: 13.5% (inactive); inhibition [8]: 17.6% (inactive)

With Cc1ccnc(N2CCN(C(=O)CSc3nc4ccccc4nc3N3CCCCC3)CC2)c1 as the compound, how does the cell count [1] read?
The cell count was 451.

And the inhibition [1]?
Its inhibition is -9.8% (inactive).

And the inhibition of aggregation [2]?
The inhibition of aggregation was -14.3% (inactive).

And the nuclei count [2]?
The nuclei count was 113%.

What about the inhibition [3] of the same compound?
Its inhibition is -13.7% (inactive).

And the nuclei count [3]?
The nuclei count was 100%.

What about the fluorescence slope [4] of the same compound?
Its fluorescence slope is -0.333 (inactive).

What about the NADPH fluorescence slope [5] of the same compound?
The NADPH fluorescence slope was 9.1e-07 (inactive).

And the slope [6]?
The slope was 0.00385 (inactive).

What about the inhibition [7] of the same compound?
Its inhibition is 9.18% (inactive).

What about the inhibition [8] of the same compound?
Its inhibition is 4.58% (inactive).

Which cell count [1] does the source give for O=C(O)c1[nH]c2ccc(Cl)cc2c1CC(=O)N1CCN(C(=O)c2ccco2)CC1 here?
The cell count was 374.

And the inhibition [1]?
The inhibition was -0.5% (inactive).

What about the inhibition of aggregation [2] of the same compound?
Its inhibition of aggregation is -8.5% (inactive).

And the nuclei count [2]?
Its nuclei count is 99.6%.

What about the inhibition [3] of the same compound?
Its inhibition is -73.3% (inactive).

What about the nuclei count [3] of the same compound?
Its nuclei count is 103%.

And the fluorescence slope [4]?
The fluorescence slope was -0.401 (inactive).

And the NADPH fluorescence slope [5]?
Its NADPH fluorescence slope is -3.1e-05 (inactive).

What about the slope [6] of the same compound?
Its slope is 0.003 (inactive).

What about the inhibition [7] of the same compound?
The inhibition was 7.71% (inactive).

And the inhibition [8]?
Its inhibition is 0.844% (inactive).

Which cell count [1] does the source give for Cn1cc(Cl)c(C(=O)N(Cc2ccccc2)c2ccccn2)n1 here?
The cell count was 623.

What about the inhibition [1] of the same compound?
Its inhibition is 8.3% (inactive).

What about the inhibition of aggregation [2] of the same compound?
The inhibition of aggregation was -6.5% (inactive).

What about the nuclei count [2] of the same compound?
Its nuclei count is 102%.

What about the inhibition [3] of the same compound?
The inhibition was -5.2% (inactive).

And the nuclei count [3]?
Its nuclei count is 117%.

What about the fluorescence slope [4] of the same compound?
The fluorescence slope was -0.584 (inactive).

What about the NADPH fluorescence slope [5] of the same compound?
Its NADPH fluorescence slope is -3.1e-06 (inactive).

What about the slope [6] of the same compound?
Its slope is 0.00695 (inactive).

What about the inhibition [7] of the same compound?
Its inhibition is -18.3% (inactive).

What about the inhibition [8] of the same compound?
The inhibition was 0.52% (inactive).

What does the source list for Cn1c(=O)oc2cc(S(=O)(=O)N3CCCC(C(=O)NCC4COc5ccccc5O4)C3)ccc21 (centres undefined)?
cell count [1]: 751; inhibition [1]: -1.9% (inactive); inhibition of aggregation [2]: -6.6% (inactive); nuclei count [2]: 105%; inhibition [3]: -40.9% (inactive); nuclei count [3]: 124%; fluorescence slope [4]: -0.575 (inactive); NADPH fluorescence slope [5]: 1.7e-05 (inactive); slope [6]: 0.00726 (inactive); inhibition [7]: -12.4% (inactive); inhibition [8]: -5.33% (inactive)

What does the source list for CC(C)(C)NC(=O)CC(CC(=O)O)c1ccccc1 (centres undefined)?
cell count [1]: 584; inhibition [1]: 2.9% (inactive); inhibition of aggregation [2]: -4.2% (inactive); nuclei count [2]: 85.7%; inhibition [3]: -30.6% (inactive); nuclei count [3]: 109%; fluorescence slope [4]: -0.539 (inactive); NADPH fluorescence slope [5]: -3.4e-05 (inactive); slope [6]: 0.008 (inactive); inhibition [7]: 12.7% (inactive); inhibition [8]: 37.3% (inactive)

Which cell count [1] does the source give for CCOC(=O)N1CCN(c2nc(-c3ccc(Cl)cc3)cs2)CC1 here?
The cell count was 256.

And the inhibition [1]?
The inhibition was 7.4% (inactive).

What about the inhibition of aggregation [2] of the same compound?
The inhibition of aggregation was 7.8% (inactive).

And the nuclei count [2]?
The nuclei count was 80.8%.

What about the inhibition [3] of the same compound?
Its inhibition is -94.3% (inactive).

And the nuclei count [3]?
Its nuclei count is 113%.

And the fluorescence slope [4]?
The fluorescence slope was -0.35 (inactive).

What about the NADPH fluorescence slope [5] of the same compound?
Its NADPH fluorescence slope is -3.8e-05 (inactive).

What about the slope [6] of the same compound?
The slope was 0.00625 (inactive).

What about the inhibition [7] of the same compound?
The inhibition was -3.5% (inactive).

What about the inhibition [8] of the same compound?
The inhibition was -38.7% (inactive).

What does the source list for CCC(C)NCC(O)COCc1ccc(Cl)cc1 (centres undefined)?
cell count [1]: 296; inhibition [1]: -2% (inactive); inhibition of aggregation [2]: -4% (inactive); nuclei count [2]: 98.9%; inhibition [3]: -9.3% (inactive); nuclei count [3]: 86.6%; fluorescence slope [4]: -0.484 (inactive); NADPH fluorescence slope [5]: -5.9e-06 (inactive); slope [6]: 0.00563 (inactive); inhibition [7]: 15.4% (inactive); inhibition [8]: 20.9% (inactive)

Which cell count [1] does the source give for CCc1nnc(NC(=O)CCC(=O)Nc2ccccc2)s1 here?
The cell count was 554.

What about the inhibition [1] of the same compound?
Its inhibition is 7.2% (inactive).

And the inhibition of aggregation [2]?
The inhibition of aggregation was -10.2% (inactive).

What about the nuclei count [2] of the same compound?
The nuclei count was 97.2%.

And the inhibition [3]?
Its inhibition is 33.2% (inactive).

What about the nuclei count [3] of the same compound?
The nuclei count was 93.4%.

What about the fluorescence slope [4] of the same compound?
The fluorescence slope was -0.384 (inactive).

And the NADPH fluorescence slope [5]?
The NADPH fluorescence slope was -6.1e-05 (inactive).

And the slope [6]?
The slope was 0.00537 (inactive).

And the inhibition [7]?
Its inhibition is 9.85% (inactive).

What about the inhibition [8] of the same compound?
Its inhibition is 2.44% (inactive).

With Cc1ccc(C)c2[nH]c(=O)c(CCNC(=O)c3ccc(S(=O)(=O)N(C)C)cc3)cc12 as the compound, how does the cell count [1] read?
The cell count was 596.

What about the inhibition [1] of the same compound?
The inhibition was 4.3% (inactive).

And the inhibition of aggregation [2]?
Its inhibition of aggregation is 15% (inactive).

And the nuclei count [2]?
Its nuclei count is 125%.

And the inhibition [3]?
Its inhibition is -14% (inactive).

What about the nuclei count [3] of the same compound?
Its nuclei count is 116%.

And the fluorescence slope [4]?
The fluorescence slope was -0.557 (inactive).

What about the NADPH fluorescence slope [5] of the same compound?
Its NADPH fluorescence slope is -4e-05 (inactive).

What about the slope [6] of the same compound?
Its slope is 0.00528 (inactive).

What about the inhibition [7] of the same compound?
The inhibition was 3.79% (inactive).

And the inhibition [8]?
The inhibition was 22.8% (inactive).
